Test results taken from PubChem BioAssay.
Where “and” joins values, the source holds several entries; their conditions need not be identical. Identical values can stand only once. Calls of active or inactive are those of the source.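 The calls were made as follows, unless noted: active = compound raises insulin release from rat beta cells at 5 mM glucose, no numeric limit stated; inactive = the rest.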

Assays:
[1] = P. berghei load reduction in hepatocytes – cell-based, HepG2, luciferase luminescence, HepG2 viability, primary screen (AID 624349; in the data active = parasite load remaining mostly below about 12%, no sharp cut-off; inactive = mostly above about 10%;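 also: 100% = mean of DMSO negative control wells on the same plate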); details: P. berghei liver stage in HepG2, luciferase luminescence, concentration not given here; parasite load remaining: stronger effect = lower value; viability: measured here: HepG2 viability without parasites
[2] = Wnt pathway potentiators raising nuclear beta-catenin – imaging, WNT3A-conditioned medium, mouse C2C12, NPC library, primary screen (AID 1117326; in the data active = nuclear beta-catenin stimulation mostly above about 4.2%, no sharp cut-off; inactive = mostly below about 10%; also: reference of the scale not given here); details: stronger effect = higher value
[3] = stimulators of insulin release from INS-1E, primary screen, cell-based, 5 mM glucose, NPC library (AID 1117329); details: rat INS-1E insulin secretion, at 10 µM, stronger effect = higher value; also: reference of the scale not given here
[4] = growth inhibition of GSK3B-pretreated HCT116 cells – cell-based, CellTiter-Glo, 0.2 to 20 µM (AID 1117336;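 active = compounds lowering colon cancer cell viability after pretreatment blocking the GSK3B kinase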); details: HCT116 viability after GSK3B inhibitor, at 20 µM, stronger effect = higher value
[5] = inhibition of endothelial tube formation, primary screen, imaging, VEGF stimulated, CD31 staining, tube area, NPC library (AID 1117340;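 active = compound that reduces growth-factor-driven endothelial tube area in a mixed cell culture, no cutoff stated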); details: VEGF-stimulated ADSC/ECFC co-culture, at 10 µM, stronger effect = higher value
[6] = GLP1 release stimulators, primary, NCI-H716, NPC library (AID 1117341;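 active = compound raises GLP1 secretion from the human gut endocrine cells, with no numeric limit stated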; also: reference of the scale not given here); details: NCI-H716 cells, at 10 µM, stronger effect = higher value
[7] = HCT116 colon cancer cell growth inhibition, primary screen, CellTiter-Glo luminescence, NPC library (AID 1117342;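 active = compounds that lower survival of HCT116 colon cancer cells in the luminescence readout, no numeric limit stated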); details: at 20 µM (top of the series)
[8] = reduced SW480 viability measured with CellTiter-Glo, NPC library, primary (AID 1117343;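 active = compounds that lower viability of the colon cancer cells in the luminescence readout, with no numeric limit stated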); details: CellTiter-Glo luminescence; at 20 µM (top of the series)
[9] = NPC library primary testing for decreased DLD-1 cell viability via CellTiter-Glo (AID 1117346;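 active = compounds that lower survival of DLD-1 colon cancer cells in the luminescence readout, no cutoff given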); details: DLD-1 viability, CellTiter-Glo luminescence; at 20 µM (top of the series)
[10] = viability loss with induced miR-34 in A549 – imaging, A549 dox-inducible miR-34, nuclei and caspase counts, primary screen (AID 1347080;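 active = compounds whose cell count with miR-34 switched on is under 0.7 times the count with it off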); details: A549 miR-34 inducible, Hoechst nuclei count, 48 h
[11] = MELAS cybrid and Rieske KO viability enhancers – cell-based, MELAS cybrids, Rieske KO mouse fibroblasts, CellTiter-Glo, primary screen (AID 1508586;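 active = mean z-score across replicates of 1.96 or higher in either the MELAS or the Rieske mutant cell line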;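 also: z relative to plate mean and SD of compound and empty wells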); details: low glucose
[12] = galactose survival enhancers in mitochondrial complex I cybrids – cell-based, galactose medium, ATP luminescence, primary screen (AID 1645843;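 active = z-score of at least 1.8 in each of two replicates, scored against plate mean and spread of sample wells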;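 also: positive z means more ATP and so rescue of galactose-driven cybrid death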); details: complex I mutant cybrid cells, 72 h, stronger effect = higher value
[13] = compounds altering viability of human ES cells (AID 493140; call rule not given here;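 also: cells exposed to compounds for four days before counting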); details: human embryonic stem cell survival screen; stronger effect = higher value
[14] = biological target: NAD(+) hydrolase SARM1 (Homo sapiens) (UniProt Q6SZW1); experiment: blocking NAD cleavage by SARM1 SAM-TIR – cell lysate, NAD-Glo luminescence (AID 1508614;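 active = compound whose remaining NAD level is above about 45 nM, limit read from the data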;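 also: higher remaining NAD means stronger inhibition of SARM1 NADase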); details: SAM-TIR HEK293T lysate NADase, at 1 µM, stronger effect = higher value
Chain of NAD(+) hydrolase SARM1 (Homo sapiens) (Q6SZW1 whole entry, looked up): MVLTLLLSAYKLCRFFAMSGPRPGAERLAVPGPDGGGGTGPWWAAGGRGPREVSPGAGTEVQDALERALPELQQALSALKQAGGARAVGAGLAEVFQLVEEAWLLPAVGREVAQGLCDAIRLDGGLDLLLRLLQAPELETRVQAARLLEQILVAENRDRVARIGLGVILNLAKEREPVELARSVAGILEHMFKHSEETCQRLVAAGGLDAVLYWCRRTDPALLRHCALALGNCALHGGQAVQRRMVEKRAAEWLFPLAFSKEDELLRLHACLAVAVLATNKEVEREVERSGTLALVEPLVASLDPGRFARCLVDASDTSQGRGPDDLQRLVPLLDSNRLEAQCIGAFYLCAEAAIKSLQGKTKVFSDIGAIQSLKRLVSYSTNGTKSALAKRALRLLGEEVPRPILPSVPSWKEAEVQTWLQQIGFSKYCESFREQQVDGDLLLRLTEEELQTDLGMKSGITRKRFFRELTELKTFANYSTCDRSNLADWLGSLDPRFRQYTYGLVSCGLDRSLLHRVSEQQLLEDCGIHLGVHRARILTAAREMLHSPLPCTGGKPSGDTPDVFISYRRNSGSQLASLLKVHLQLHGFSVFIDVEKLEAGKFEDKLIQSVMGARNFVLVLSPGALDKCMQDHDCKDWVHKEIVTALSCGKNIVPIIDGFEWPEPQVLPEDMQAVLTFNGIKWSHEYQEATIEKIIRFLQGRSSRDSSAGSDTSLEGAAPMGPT

[15] = measured here: relative caspase fold change +Dox/-Dox
[16] = measured here: total cells with miR-34 induction, stronger effect = lower value
[17] = measured here: total cells without miR-34 induction
[18] = MELAS cybrid survival, CellTiter-Glo 48 h, stronger effect = higher value
[19] = Rieske KO mouse fibroblast survival, CellTiter-Glo 72 h

For `C#C[C@]1(O)CC[C@H]2[C@@H]3CCC4=CC(=O)CCC4=C3C=C[C@@]21CC`, which parasite load remaining [1] is on record?
The parasite load remaining was 55.7% (inactive).

And the viability [1]?
The viability was 102%.

What about the nuclear beta-catenin stimulation ([2]; at 10 µM) of the same compound?
Its nuclear beta-catenin stimulation is -0.6% (inactive).

What about the nuclear beta-catenin stimulation ([2]; stimulation, at 2 µM) of the same compound?
The nuclear beta-catenin stimulation was 0.3%.

What about the insulin secretion stimulation [3] of the same compound?
Its insulin secretion stimulation is 0.7% (inactive).

What about the viability decrease [4] of the same compound?
Its viability decrease is 14.5% (inactive).

And the tube area decrease [5]?
The tube area decrease was 41.9% (active).

And the GLP1 secretion stimulation [6]?
The GLP1 secretion stimulation was 2.8% (inactive).

What about the inhibition of viability [7] of the same compound?
The inhibition of viability was 26.1% (inactive).

What about the viability decrease (inhibition) [8] of the same compound?
The viability decrease (inhibition) was 16% (inactive).

And the viability decrease (inhibition) [9]?
Its viability decrease (inhibition) is -9.5% (inactive).

What about the fold change ([10]; stronger effect = lower value) of the same compound?
Its fold change is 0.886 (inactive).

And the fold change [10, 15]?
The fold change was 1.01.

What about the cell count [10, 16] of the same compound?
Its cell count is 9780.

What about the cell count [10, 17] of the same compound?
Its cell count is 11000.

And the z-score [11, 18]?
Its z-score is 0.0912 (inactive) and 0.694 (inactive).

And the z-score [11, 19]?
The z-score was 0.385 and 1.43.

What about the z-score [12] of the same compound?
Its z-score is 0.24 (inactive).

Which nuclear beta-catenin stimulation ([2]; at 10 µM) does the source give for `CC=CC1C(C(=O)OCc2c(F)c(F)c(COC)c(F)c2F)C1(C)C` (stereo not drawn) here?
The nuclear beta-catenin stimulation was 2.1% (inactive).

And the nuclear beta-catenin stimulation ([2]; stimulation, at 2 µM)?
Its nuclear beta-catenin stimulation is -0.3%.

What about the insulin secretion stimulation [3] of the same compound?
Its insulin secretion stimulation is 0.95% (inactive).

And the GLP1 secretion stimulation [6]?
Its GLP1 secretion stimulation is -3.8% (inactive).

Which results are given for `OC(c1ccccc1)(c1ccccc1)C1CCNCC1`?
survival [13]: 34.8 (inactive); parasite load remaining [1]: 42.4% (inactive) and 92.2% (inactive); viability [1]: 47.4% and 92.3%; nuclear beta-catenin stimulation ([2]; at 10 µM): -0.1% (inactive); nuclear beta-catenin stimulation ([2]; stimulation, at 2 µM): 0.4%; insulin secretion stimulation [3]: 17.4% (inactive); viability decrease [4]: -5.8% (inactive); tube area decrease [5]: 27.7% (inactive); GLP1 secretion stimulation [6]: 0.1% (inactive); inhibition of viability [7]: -10.1% (inactive); viability decrease (inhibition) [8]: 117% (active); viability decrease (inhibition) [9]: 2.9% (inactive); fold change ([10]; stronger effect = lower value): 0.979 (inactive) and 0.871 (inactive); fold change [10, 15]: 1.21 and 1; cell count [10, 16]: 8990 and 7950; cell count [10, 17]: 9180 and 9130; z-score [11, 18]: -0.109 (inactive) and -0.124 (inactive); z-score [11, 19]: -0.152 and 0.513

Which results are given for `O=C(CCCN1CCC(n2c(=O)[nH]c3ccccc32)CC1)c1ccc(F)cc1`?
survival [13]: 11.5 (inactive); parasite load remaining [1]: -5.69% (inactive) and 52.9% (inactive); viability [1]: 105% and 74.8%; nuclear beta-catenin stimulation ([2]; at 10 µM): 4.7% (inactive); nuclear beta-catenin stimulation ([2]; stimulation, at 2 µM): 3%; insulin secretion stimulation [3]: 0.7% (inactive); viability decrease [4]: -40.8% (inactive); tube area decrease [5]: 8% (inactive); GLP1 secretion stimulation [6]: 2.9% (inactive); inhibition of viability [7]: 19.9% (inactive); viability decrease (inhibition) [8]: 29.4% (inactive); viability decrease (inhibition) [9]: 2.6% (inactive); fold change ([10]; stronger effect = lower value): 0.825 (inactive); fold change [10, 15]: 1.64; cell count [10, 16]: 7580; cell count [10, 17]: 9190; z-score [11, 18]: 0.0917 (inactive); z-score [11, 19]: -0.147

Which nuclear beta-catenin stimulation ([2]; at 10 µM) does the source give for `Cc1cccc(Cc2cnc[nH]2)c1C` here?
Its nuclear beta-catenin stimulation is 7.4% (inactive).

And the nuclear beta-catenin stimulation ([2]; stimulation, at 2 µM)?
Its nuclear beta-catenin stimulation is 8.1%.

What about the insulin secretion stimulation [3] of the same compound?
The insulin secretion stimulation was 0.4% (inactive).

And the viability decrease [4]?
The viability decrease was -41.9% (inactive).

And the tube area decrease [5]?
Its tube area decrease is 15.5% (inactive).

What about the GLP1 secretion stimulation [6] of the same compound?
Its GLP1 secretion stimulation is 4.1% (inactive).

And the inhibition of viability [7]?
The inhibition of viability was 4.37% (inactive).

What about the viability decrease (inhibition) [8] of the same compound?
The viability decrease (inhibition) was -5.1% (inactive).

What about the viability decrease (inhibition) [9] of the same compound?
Its viability decrease (inhibition) is -9.9% (inactive).

What about the fold change ([10]; stronger effect = lower value) of the same compound?
The fold change was 0.969 (inactive).

And the fold change [10, 15]?
The fold change was 0.529.

What about the cell count [10, 16] of the same compound?
Its cell count is 7080.

What about the cell count [10, 17] of the same compound?
The cell count was 7310.

And the z-score [11, 18]?
The z-score was 0.317 (inactive).

And the z-score [11, 19]?
Its z-score is -0.228.

What does the source list for `CC[N+]1(CCOC(=O)C(O)(c2ccccc2)c2ccccc2)CCCCC1`?
nuclear beta-catenin stimulation ([2]; at 10 µM): -0.3% (inactive); nuclear beta-catenin stimulation ([2]; stimulation, at 2 µM): 0.7%; insulin secretion stimulation [3]: -0.8% (inactive); tube area decrease [5]: 23.5% (inactive); GLP1 secretion stimulation [6]: 0.5% (inactive)

Which nuclear beta-catenin stimulation ([2]; at 10 µM) does the source give for `[N-]=[N+]=CC(=O)OC[C@H](N)C(=O)O` here?
Its nuclear beta-catenin stimulation is -2.7% (inactive).

What about the nuclear beta-catenin stimulation ([2]; stimulation, at 2 µM) of the same compound?
The nuclear beta-catenin stimulation was -2.4%.

What about the insulin secretion stimulation [3] of the same compound?
The insulin secretion stimulation was -0.2% (inactive).

What about the viability decrease [4] of the same compound?
Its viability decrease is 50.2% (active).

What about the tube area decrease [5] of the same compound?
The tube area decrease was 12.9% (inactive).

What about the GLP1 secretion stimulation [6] of the same compound?
The GLP1 secretion stimulation was -1.4% (inactive).

What about the inhibition of viability [7] of the same compound?
The inhibition of viability was 77.9% (active).

And the viability decrease (inhibition) [8]?
The viability decrease (inhibition) was 104% (active).

What about the viability decrease (inhibition) [9] of the same compound?
The viability decrease (inhibition) was 57.8% (active).

What about the remaining NAD [14] of the same compound?
The remaining NAD was 10 nM (inactive).
